# KB-V1 cytotox: KB-V1 MDR subline cytotoxicity; KB-V1 MDR cells viability, CellTiter-Glo, 72 h; 3.4% of 400,000 active; Potency, µM (titrated, usually from 46.1 µM), usual class: cytotoxic; note: nearly all actives have a fitted effect of over 60% in size
#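 KB-V1, DMEM (no phenol red) + 10% FBS; cpd pin-transferred, titration series; 72 h, 37 degrees C; CellTiter-Glo, luminescence. Data normalized, curve-fit.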
# HT1080 IDH1KD tx: HT-1080 IDH1 knockdown cell toxicity (counter line) | HT-1080 IDH1 knockdown viability, ATP luminescence, 48 h | Potency, µM (titrated, usually from 46.1 µM), for the others: at the top dose activity, negative = toxicity, hits mostly cytotoxic | 2% of 360,000 active | AID 686971;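 note: 0% = DMSO wells and -100% = cell-free medium wells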
#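 Using the IDH1-knockdown HT-1080 line run in the same batch and compound series as the NT line, viability after 48 h at 37 °C was determined by CellTiter-Glo luminescence and expressed as % activity.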
# HT1080-NT tox: kills 2HG-producing HT-1080-NT fibrosarcoma cells | 1.6% of 360,000 active | HT-1080-NT fibrosarcoma viability, CellTiter-Glo ATP luminescence, 48 h | Potency, µM (top dose mostly 46.1 µM), for inactives: at the top dose activity, negative = less viability, hits mostly cytotoxic;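 note: NT is the 2HG producing partner of a matched IDH1 knockdown line; 0% = DMSO-treated cells and -100% = media-only wells without cells; nearly all actives have a fitted effect of over 55% in size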
#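 Luminescent CellTiter-Glo readout after 48 hours of compound exposure at 37 degrees C defined viability of HT-1080-NT cells. Activity was normalized to DMSO wells and cell-free media wells; concentration-response curves were fitted and assigned curve classes.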
# DT40 TDP1 no CPT: qHTS for Inhibitors of human tyrosyl-DNA phosphodiesterase 1 (TDP1): qHTS in cells in absence of CPT; DT40 Tdp1-/- hTDP1 cells, no CPT, ATP luminescence, 48 h; Potency, µM (top dose mostly 46.2 µM), for inactives: top-dose activity change, negative = growth inhibition, hits mostly inhibitors; 15% of 420,000 active; AID 686978, 2013; note: nearly all actives have a fitted effect of over 55% in size
#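 Compound effects on proliferation are scored in DT40 Tdp1-/-;hTDP1 cells in the absence of CPT. ATP levels (CellTiter-Glo luminescence) are recorded after a ≥48 hr, 37 °C incubation.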
# KB-3-1 cytotox: kills parental KB-3-1 adenocarcinoma cells | 1.4% of 400,000 active | KB-3-1 viability, CellTiter-Glo ATP luminescence, 72 h | Potency, µM (top dose mostly 46.1 µM), usual class: cytotoxic; note: nearly all actives have a fitted effect of over 60% in size
#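 Using CellTiter-Glo luminescence, growth of non-resistant KB-3-1 adenocarcinoma cells is assessed 72 h after pin-tool compound addition at 37 °C. Normalized responses across the concentration series yield fitted curves.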
# TDP1 cell CPT: growth inhibition of DT40 Tdp1-/-;hTDP1 cells with camptothecin (screen for TDP1 inhibitors); 12% of 420,000 active; chicken DT40 Tdp1-/-;hTDP1 cells + 20 nM CPT, ATP luminescence, 48 h; Potency, µM (highest dose often 46.2 µM), without a hit: at the highest dose activity change, negative = growth inhibition, hits mostly inhibitors; note: nearly all actives have a fitted effect of over 55% in size
#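 Chicken DT40 Tdp1-/- cells complemented with human TDP1, 400 cells/well, exposed to compounds plus 20 nM camptothecin for at least 48 h at 37 C; viability read as ATP content by CellTiter-Glo luminescence.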
# * hit, by the source's call; i = inactive; u = inconclusive; x = not tested or not shown; [ ] = another dose, or the depositor's remark. A selection: hits, their analogues and other compounds. The true share with any hit is near 19%. Calls come from the whole dose curve; as a rule, active = well fitted curve in the direction sought with a large enough effect; inconclusive = small, poorly fitted or top-dose-only effect, or another doubt; inactive = no such curve, though single readings can be large; an effect the other way counts as inactive or inconclusive. Unless noted, % is set by controls: 0 for no effect and ±100 for the full control effect; potency is the fitted concentration of half-maximal effect.
SMILES,KB-V1 cytotox,HT1080 IDH1KD tx,HT1080-NT tox,DT40 TDP1 no CPT,KB-3-1 cytotox,TDP1 cell CPT
CC(NC(=S)NCCc1ccccc1)C(c1cccs1)N1CCN(Cc2ccccc2)CC1 (configuration not stated),i,u,u,u,u,16µM*
Cc1ccc(S(=O)(=O)N2CCc3cc(C(=O)Nc4c(C)cccc4C(C)C)ccc32)cc1,i,x,x,u,i,u
CCOc1ccc(C(=O)NC(=S)Nc2cccc(NC(=O)c3ccco3)c2)cc1[N+](=O)[O-],u,-2%,-13%,15µM*,18µM*,u
NCC(=O)c1c[nH]c2ccccc12,i,x,x,-8%,i,u
Cc1cccc(-c2nc3cc(NC(=O)C4CCCO4)ccc3o2)c1 (configuration not stated),13µM*,-3%,-14%,u,i,u
Cc1ccc(CNc2nc(NC(C)C)nc3ccsc23)c(C)c1,i,u,u,u,i,23µM*
C=C1CCC[C@]2(C)C[C@H]3OC(=O)C(CN[C@@H](C)c4ccccc4)[C@H]3CC12 (some centres not stated),i,-9%,-13%,u,i,u
Cc1nc2ncnn2c(C)c1CCC(=O)NCCc1ccccc1,i,7%,-1%,-27%,i,u
COc1ccc(NC(=O)C2C(c3ccccc3)C2(Cl)Cl)cc1 (configuration not stated),i,-12%,-4%,u,i,u
Oc1ccccc1/C=N/Nc1cccc2cccnc12,u,-17%,0%,u,u,u
CC1CCc2nn(CC(=O)NCc3ccco3)cc2C1 (configuration not stated),i,-3%,-2%,u,i,21µM*
CCCSCCCNC(=O)C1CCN(c2nn3cc(-c4ccc(F)cc4)nc3s2)CC1,i,x,x,u,i,5.2µM*
CC(C)N1C(=O)S/C(=C\c2ccc(-c3ccc(Cl)c(C(=O)O)c3)o2)C1=O,i,-17%,-23%,u,i,u
Cc1ccc(C(=O)c2cn(Cc3ccccc3)c3ccccc3c2=O)cc1,i,x,x,21µM*,i,23µM*
Cc1cc(Br)cn2c(Cc3ccsc3)c(-c3ccc(F)cc3)nc12,i,-13%,-19%,15µM*,i,-24%
Fc1ccccc1Sc1ccccc1CNC1=NCCN1,i,-18%,-4%,13µM*,i,21µM*
CCOc1ccccc1C(=O)N/N=C/c1coc2ccc(C)cc2c1=O,i,u,u,u,i,18µM*
CC(=O)c1ccc(S(=O)(=O)NCCC(=O)NCCc2c[nH]c3ccccc23)cc1,i,2%,2%,u,i,u
COc1ccc(Cl)cc1C1=NOC2(CCC2)C(=O)N1Cc1cccc(C#N)c1,u,u,-20%,u,u,u
COc1ccc(-c2cc3nc(C)c(CCC(=O)Nc4cccc(C(F)(F)F)c4)c(C)n3n2)c(OC)c1,i,x,x,-27%,i,-1%
COc1ccc(NC(=O)N(C)C[C@@H]2OCc3cnnn3CCCC(=O)N([C@@H](C)CO)C[C@H]2C)cc1,i,-2%,30%,-23%,i,-4%
Oc1ccc(/C=N/Nc2nc(N3CCCC3)nc(N3CCCC3)n2)cc1O,i,-14%,-7%,5.8µM*,i,u
COc1ccc(-c2cc(NC(C)=O)c3ncc(-c4ccc(OC)c(OC)c4)n3c2)c(OC)c1,u,u,u,21µM*,i,23µM*
Cc1nn(C)c2c1c(-c1ccccc1)cc(=O)n2Cc1ccc(F)cc1,i,x,x,u,i,16µM*
Cc1ccc(S(=O)(=O)Nc2cccc3c2O[C@H](CN(C)C(=O)Nc2ccc(C(F)(F)F)cc2)[C@@H](C)CN([C@H](C)CO)C3=O)cc1,i,-15%,-9%,u,i,16µM*
SMILES,KB-V1 cytotox,HT1080 IDH1KD tx,HT1080-NT tox,DT40 TDP1 no CPT,KB-3-1 cytotox,TDP1 cell CPT
CC1(C(=O)Nc2cnc3ccccc3c2)CCN1Cc1ccc(OC(F)(F)F)cc1 (configuration not stated),i,u,u,u,i,u
O=C(O)/C(=C\c1cn(-c2ccccc2)nc1-c1cccnc1)NC(=O)c1ccccc1,i,8%,7%,24%,i,-10%
Cc1cc(C)c2cc(C#N)c(N3CCCN(C(=O)c4cnccn4)CC3)nc2c1,u,1%,2%,18µM*,i,-8%
CC(C)(C)CC(C)(C)c1ccc(O)c(-n2nc3ccccc3n2)c1,x,x,x,-3%,x,-1%
Cc1ccccc1OCC(O)Cn1c(SC(C)C)nc2c1c(=O)[nH]c(=O)n2C (configuration not stated),u,-1%,-1%,u,i,u
CCCCN(CC)C(=O)CSc1nc2c(sc(=S)n2-c2ccc(OCC)cc2)c(=O)[nH]1,u,0%,3%,2%,i,-16%
COc1cc(C(=O)NCC(c2cccs2)N2CCOCC2)cc(Br)c1OCc1ccccc1 (configuration not stated),u,-9%,-25%,9.2µM*,u,9.2µM*
CN1/C(=C\C(=O)c2cccs2)C(C)(C)c2ccccc21,u,5%,4%,-11%,i,-11%
CC(Oc1ccccc1)C(=O)NNC(=O)c1ccccn1 (configuration not stated),4.6µM*,u,-22%,7.3µM*,u,10µM*
Cc1c(C(=O)OCc2nc3ccsc3c(=O)[nH]2)oc2ccccc12,u,-4%,12%,-5%,i,-21%
O=C(CSc1nc2ccccc2s1)Nc1cc(S(=O)(=O)N2CCOCC2)ccc1Cl,18µM*,8%,2%,u,i,u
COc1ccc(-c2[nH]ncc2N=Nc2ccccc2)cc1,u,16µM*,16µM*,u,u,u
CN(C)C=Nc1ncc2c3ccccc3n(Cc3ccccc3)c2c1C#N,i,4%,9%,u,i,-26%
OCC1CCCN(c2nc3cc4c(cc3cc2CNCc2cccc(C(F)(F)F)c2)OCO4)C1 (configuration not stated),x,x,x,-17%,x,-4%[9.04 µM]

# Assay outcomes deposited in PubChem BioAssay by National Center for Advancing Translational Sciences (NCATS).
